# Bioassay records from PubChem.
# Shown is part of a subset that was picked to be rich in hits.
# Pf apPOL block: Pf-apPOL DNA polymerase inhibition; inhibition, % at 10 µM; AID 1794808; 210,000 compounds, 0.25% hits; Recombinant Pf-apPOL, molecular beacon fluorescence, 1.5 h
# mHTT CaM bind: disrupts binding of mutant huntingtin to calmodulin; P42858; AlphaScreen His-mHTT/GST-CaM binding, luminescence; inhibition, % at 15 µM; 190,000 compounds, 3.6% hits; AID 1671202;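 further: 0% = both proteins with DMSO and 100% = one protein alone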
# The depositor's hits bear a star; i = inactive; . = not tested or not shown. No stated cut-off is given here; in the data, active means inhibition above about 50%; inactive means the rest.
SMILES,Pf apPOL block,mHTT CaM bind
CC1=NN(c2ccccc2)C(=O)/C1=C/c1ccccc1,-5,17
N#CC1=C(N)Oc2n[nH]c(-c3ccc(Cl)c(Cl)c3)c2C1c1ccc(O)cc1 (centres undefined),-4,100*
COc1ccc(-c2cnc(-c3c(O)c(C)nc4ccccc34)o2)cc1,-1,60*
CCOc1ccccc1NC(=O)c1c(NCc2cc(OC)ccc2OC)sc2c1CCC2,-19,16
CC(C)n1c(CC2CCN(C(=O)c3cc(-c4ccccc4)n[nH]3)C2)nc2cccnc21 (centres undefined),5,59*
COc1ccc(C(CC(=O)N2CCCC2)c2c[nH]c3ccccc23)cc1 (centres undefined),-7,91*
Cc1ccc(Cl)cc1N1CCN(c2ncnc3c2nc2n3CCCC2)CC1,1,99*
COc1ccc(/C=C2\c3cc([N+](=O)[O-])ccc3-c3c2cc([N+](=O)[O-])cc3[N+](=O)[O-])cc1OC,-4,9
COc1ccc([C@@H]2C[C@H](c3ccccc3)Oc3cc(OC)c(OC)c(OC)c32)cc1,-4,18
O=C1C(c2ccc(F)cc2)N(Cc2ccc(Cl)cc2)C(=O)CN1C1CCCC1 (centres undefined),-5,-7
O=C1/C(=C/c2c(Cl)ccc([N+](=O)[O-])c2Cl)Sc2ccccc21,2,67*
CC12CC3CC(C)(C1)CC(C(=O)NCc1ccccn1)(C3)C2,-7,3
CC(C)(C)CC(C)(C)c1ccc(OCC(O)C[N+]2(C)CCCC2)cc1 (centres undefined),-1,19
O=C(NCC(c1cccs1)S(=O)(=O)c1ccccc1)Oc1ccccc1 (centres undefined),2,2
CCOc1ccccc1NC(=O)c1c(NCc2ccccn2)sc2c1CCC2,-10,58*
O=C(NCCc1ccccc1)[C@@H]1CC=C[C@@H]2CCN(Cc3ccc(Cl)c(Cl)c3)C(=O)[C@@H]21,-9,100*
Cc1ccc(-c2csc(N)n2)c(C)c1,-3,13
Cc1nnc(N2C(=O)C(O)=C(C(=O)c3ccco3)C2c2cccc(Oc3ccccc3)c2)s1 (centres undefined),-10,56*
COc1ccc(N2CCN(Cc3cnoc3-c3ccccc3)CC2)cc1,-10,57*
CCCCN(CC)CCCNC(=O)C1=C(C)C(=O)OC12CCCCC2,-2,-8
COc1ccccc1CNC(=O)C1CC(=O)N(CCc2ccc(OC)c(OC)c2)C1 (centres undefined),-15,1
Cc1ccc(NC(=O)c2ccc(C(C)(C)C)cc2)c(C)c1,-8,-24
Cc1nn(-c2ccccc2)c2sc(C(=O)NC(C)C)cc12,0,1
COc1cc(C2c3sc(=O)[nH]c3SC3C4CCC(C4)C23)ccc1O (centres undefined),2,57*
Brc1ccc2[nH]c3c(c2c1)CCCCC3,.,53*
SMILES,Pf apPOL block,mHTT CaM bind
O=[N+]([O-])c1cccc(CNc2ccc(F)c(Cl)c2)c1,5,24
O=S(=O)(CS(=O)(=O)N1CCOCC1)N1CCOCC1,-6,.
COc1cc(/C=C2\C(=O)ON=C2C)ccc1OCc1ccccc1Cl,0,-8
COc1ccc(C(=O)/C=C2/NC(=O)CS2)cc1,77*,-7
C=C(C)COc1ccc(-c2[nH]ncc2Oc2ccccc2OCC)c(O)c1,-2,66*
O=C(COc1ccccc1F)Nc1nc(-c2cc([N+](=O)[O-])cs2)cs1,2,0
CCOc1cccc2c1OC(c1ccc(OC)c(OC)c1OC)N1N=C(c3ccc(C)o3)CC21 (centres undefined),-15,61*
Nc1c(C(=O)N2CCc3ccccc3C2)nnn1-c1cccc(C(F)(F)F)c1,-1,-1
O=C(CN1C(=O)C(c2ccc(F)cc2)=NC12CCCCC2)Nc1ccc(Cl)cc1,-10,77*
CC(Oc1ccccc1F)C(=O)NCc1ccc2c(c1)OCO2 (centres undefined),-2,-2
CCC1=NN(C(=O)c2cccc(Br)c2)C(O)(C(F)(F)F)C1 (centres undefined),1,4
COc1ccccc1CNC(=O)Cc1nc2nc(C)c(Cc3cccc(Cl)c3)c(C)n2n1,-12,57*
NCCc1c(-c2cccs2)[nH]c2ccccc12,-6,88*
CCC(C)Nc1nc(-c2ccccc2O)nc2ccccc12 (centres undefined),3,-85
COc1cccc(-c2c(NC(=O)C3CCCCC3)oc3ccccc3c2=O)c1,-11,-3
CC1(C)CC(=O)C2=C(C1)Nc1nc(-c3ccccc3)nn1C2c1ccc(Br)cc1 (centres undefined),-3,35
Cc1nnsc1C(=O)N1CCN(C(c2ccc(F)cc2)c2ccc(F)cc2)CC1,-2,6
N#Cc1c(NC(=O)c2cc3ncc(Br)cn3n2)sc2c1CCCC2,-1,-5
COc1nc(-n2nc(C)cc2C)nc(-n2nc(C)cc2C)n1,64*,-8
O=c1c(C=NCCN2CCOCC2)c(C(F)(F)F)[nH]n1-c1nc2ccccc2s1,3,4
CC(C)CC(=O)N1CCN(Cc2noc(-c3ccc(F)cc3)n2)CC1,-3,18
CCN(CC)Cc1c(O)ccc2c1OC(=Cc1cc(OC)c(OC)cc1OC)C2=O,-4,-6
Cc1cccc(Nc2nccc(C3CCCN(C(=O)Cc4cccs4)C3)n2)c1 (centres undefined),-5,63*
CCOc1ccc(C2(c3ccc(O)cc3)CCCCC2)cc1,-2,86*
O=C(c1cc2cn(C3CCCC3)cc2s1)N1CCSCC1,-1,19
SMILES,Pf apPOL block,mHTT CaM bind
CC(=O)N1c2c(cc(Br)cc2S(=O)(=O)Nc2cccc(C(F)(F)F)c2)CC1C (centres undefined),-2,4
O=C(c1ccco1)N1CCCC2(CC(c3ccc(Cl)cc3)=CO2)C1 (centres undefined),-6,-15
COc1ccc(C=Nc2ccc(C)cc2C)cc1O,8,7
C=CCN(c1ccccc1)S(=O)(=O)c1ccc2c(c1)CC(C)N2C(=O)CC (centres undefined),8,-5
COc1ccc(-c2ccc(C=NNc3c(Cl)cc(Cl)cc3C(F)(F)F)s2)cc1,-3,.
Oc1ccc(C=Nc2ccc(Nc3ccccc3)cc2)cc1,-3,100*
Cc1nc(OC(C)C)cc(N2CCN(C(=O)CCc3ccccc3)CC2)n1,-2,-4
COc1ccc(C2=NN3C(C2)c2ccccc2OC32CCCCC2)cc1 (centres undefined),-12,25
COc1ccc(CCC(=O)Nc2ccc3ncnc(N4CCCCC4)c3c2)cc1,-5,19
O=c1c2nc(-c3ccc4c(c3)OCO4)cn2ccn1-c1cccc(F)c1,1,-5
N#CCCN(CC1CCCO1)S(=O)(=O)c1cccc2nsnc12 (centres undefined),-15,.
COc1cccc(CCC(=O)N2CC3CC(NC(=O)c4cccs4)C2C3)c1 (centres undefined),-2,9
O=C1C(=O)N(Cc2ccc(Br)cc2)c2ccc([N+](=O)[O-])cc21,2,24
C[C@H]1COc2cccc(N3CCN(Cc4ccccc4F)CC3)c2S(=O)(=O)N1,-4,-14
O=C(CC1(O)C(=O)N(Cc2ccc(Cl)cc2)c2ccccc21)c1cccc([N+](=O)[O-])c1 (centres undefined),-2,93*
Cc1cccc(N2CCN(C(=O)c3csc(C(=O)N4CCCC4)n3)CC2)c1,-1,8
O=C(c1cc2ccccc2o1)N1CCN(Cc2nc(-c3ccco3)cs2)CC1,-1,16
CCCC1CCc2c(sc(NC(=O)c3cccnc3)c2C(N)=O)C1 (centres undefined),5,7
Cc1ccc(NC(=O)C2CCN(c3cc(=O)n(C)c(=O)n3C)CC2)cc1,-5,35
